Source: PubChem
Many of the other results were omitted from the sample, so hits are more common in it than they were.
Pf Dd2 growth = Plasmodium falciparum Dd2 growth inhibition. P. falciparum Dd2 growth, SYBR Green, 72 h. Potency, µM (series often up to 28.9 µM), for the others: at the top dose activity, negative = inhibition, hits mostly inhibitors. 120,000 tested, 4.3% active. AID 1347417; active means well fitted inhibition curve with a large enough effect;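 further: plate controls were DMSO vehicle for no effect and reference drug for full effect; nearly all actives have a fitted effect of over 65% in size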
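Infected erythrocytes (Dd2, 0.3% parasitemia, 2.5% hematocrit final) are added to compound in RPMI-1640/Albumax II medium, grown 72 h at 37C in low oxygen, then lysed with saponin/Triton-X containing SYBR Green and read by fluorescence.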
* = called active by the depositor; i = inactive; [ ] = dose if it differs, or a comment. Potency means the concentration at half of the fitted maximal effect.

SMILES | Pf Dd2 growth
Cc1ccc(C(=O)NC2(C(F)(F)F)N=C(c3ccccc3)N(Cc3ccccc3)C2=O)cc1 (stereo unspecified) | i
COc1ccc(C(=O)N2CCCN(S(=O)(=O)c3ccccc3)CCC(=O)NCC2)cc1F | -19%
CCOc1ccccc1N1CCN(Cc2ccc(=O)n(CC)c2)CC1 | -7%
Cc1ccccc1OCCCCn1c(C2CC(=O)N(c3ccccc3Cl)C2)nc2ccccc21 (stereo unspecified) | 14%
CC(=O)N1CCCCCC1c1nc(C2CC2)no1 (stereo unspecified) | -1%
COc1cccc(CN2Cc3cc(NC(=O)c4cccs4)ccc3OCC2=O)c1 | i
CCCC(=O)N1Cc2ccccc2CC2(CCN(Cc3ccc(NC(C)=O)cc3)C2)C1 (stereo unspecified) | -27%
Cc1cnc(C)c(-c2cc(O)c3c(c2)CN(CC2CNC(=O)O2)CCO3)n1 (stereo unspecified) | -5%
CN1C(=O)[C@H]2CN(Cc3ccc(F)c(Cl)c3)C[C@H]2C1=O | 46%
CN(Cc1cnccn1)C(=O)c1sc2cccc(F)c2c1Cl | -1%
COc1ccc(NC(=O)C2CC(=O)N(c3n[nH]c4cc(Br)ccc34)C2)cc1 (stereo unspecified) | 5%
CNc1nc2c(c(C(=O)N3CCCC3)n1)CN(C(=O)c1cc(C(C)C)on1)CC2 | -13%
O=C(CN1C(=O)NC(c2ccccc2Cl)C2=C1COC2=O)Nc1ccc2c(c1)OCO2 (stereo unspecified) | -19%
Cc1ccc(C)c(N(C)C(=O)C2CCN(c3ncnc4c3nc3n4CCCCC3)CC2)c1 | 8.9µM*
CCCc1cc(=O)oc2c3c(ccc12)OCN(Cc1ccccc1OC)C3 | 3.2µM*
CN(Cc1ccc(F)cc1)S(=O)(=O)c1nnc(NC(=O)c2ccccc2Cl)s1 | i
CCS(=O)(=O)c1c(Nc2cc(C)ccc2C)sc(C(=O)c2ccccc2)c1N | -21%
COCCN1C(=O)c2cccn2CC1CNC(=O)Cc1c(C)noc1C (stereo unspecified) | -12%
CC(=O)Nc1ccc(NC(=O)CN2C(=O)CC(c3ccco3)Sc3ccccc32)cc1 (stereo unspecified) | 16%
CC(C)(C)c1ccc(C(=O)Nc2c(C(=O)c3ccc(F)cc3)oc3ccccc23)cc1 | 8.9µM*
COc1ccc(OC)c(CN2CC(Oc3ccccc3C(=O)NCc3ccccc3)C2)c1 | 1.8µM*
Cc1cc2nc3n(c(=O)c2n1CC(=O)N1CCc2ccccc21)CCCCC3 | 117%
Cc1ccc(C(=O)N2CCC(C(N)=O)CC2)cc1NC(=O)c1nsc2ccccc12 | -6%
CC(=O)N1CCCN(c2ncnc3c2CN(c2cccc(C)c2)C(=O)N(C)C3)CC1 | 27%
COc1ccc(-n2c(=O)c3c(c4cc(OC)ccc4n3C)n(CCC(C)C)c2=O)cc1 | -1%
SMILES | Pf Dd2 growth
COc1ccccc1CC(=O)N1CCC(c2n[nH]c(=O)n2Cc2ccc(C)cc2)CC1 | 1%
COc1ccccc1-c1nnc2n1C(C(=O)NCc1ccc(F)cc1)CC2 (stereo unspecified) | 4µM*
CC(=O)Nc1ccc(NC(=O)c2cc(-c3ccncc3)cn2Cc2ccccc2C)cc1 | 3.2µM*
CCOc1cc(=O)n2c(c1C(=O)Nc1cccc(F)c1C)CCCC2 | 2%
Cc1cccc(NC(=O)c2c(NC(=O)c3ccccc3)sc3c2CCCC3)c1 | 36%
CC(C)(C)OC(=O)N1CCC(c2c(C(=O)Nc3ccc4c(c3)OCCO4)cnn2-c2ccc(Cl)cc2)CC1 | 7.1µM*
Fc1ccc(CN2CCCC3(CCN(c4cnccn4)C3)C2)cc1F (stereo unspecified) | -22%
CCC(Cn1nnc2ccccc2c1=O)NC(=O)Nc1ccc(C)cc1 (stereo unspecified) | 17%
Cc1cccc2sc(N3CCN(C(=O)CS(=O)(=O)c4ccc(F)cc4)CC3)nc12 | 0%
CCCN(C(=O)Cn1nc(Cc2cccnc2)c2ccccc2c1=O)c1ccc(C(C)C)cc1 | -8%
O=C(O)c1ccc2c(c1)N(S(=O)(=O)c1ccccc1F)CC2 | 28%
CCN(c1ccccc1)c1nnc(NC(=O)Nc2ccc(Br)cc2)s1 | -9%
COc1ccc(OC)c(C2NC(=O)NC(C)=C2C(=O)Nc2cc(C)cc(C)c2)c1 (stereo unspecified) | 8%
CNC(=O)c1cc[nH]c1C1CCCN(C(=O)CC2=CCCCC2)C1 (stereo unspecified) | -14%
COc1ccc(CNC(=O)c2ccc(NC(=O)N3CCSc4ncccc43)cc2)cc1 | i
Cc1cn2nc(C(=O)N3CCC(NC(=O)C4CCC4)CC3)cc2c(=O)[nH]1 | -15%
O=C(NC1CCN(c2cc(-c3ccc(F)cc3)[nH]n2)CC1)c1ccc(F)cc1F | -3%
CC1=C[C@@H](CN2CCC(C(N)=O)CC2)[C@H](C(C)C)C[C@H]1Cc1nnc(-c2ccncc2)o1 | -11%[44.1 µM]
COc1ccc(NC(=O)c2c(C)oc3ccn(Cc4cccc(F)c4)c(=O)c23)cc1F | -17%
O=C(C1CCCC1)N1CC2(CCCN2C2COC2)Cc2ccccc21 (stereo unspecified) | 8.9µM*
Cn1nccc1C(=O)N1CCCC(c2nn[nH]n2)C1 (stereo unspecified) | -8%
CCC1(C(=O)Nc2cccc(OC)c2)CCCCC(=O)N1 (stereo unspecified) | 14%
Cc1cccnc1CN1C[C@@H](F)[C@@H](OCc2nc3ccc(F)cc3[nH]2)C1 | i
Cc1ccc(-n2nc(C)c([C@H]3C=C[C@@H](O)C3)c2C)cc1Cl | i
COc1cc(Cl)ccc1C(=O)N1C[C@@H](C(N)=O)[C@H](c2nc(C)no2)C1 | -22%
SMILES | Pf Dd2 growth
COCCc1nc(CNC(=O)c2ccc3nc(C4CCCCC4)oc3c2)no1 | 12%
COc1ccc(C(=O)N2Cc3ccccc3CC23CCCN(C(=O)CCN)C3)cc1 (stereo unspecified) | -10%
CC1=C[C@@H](CNC(=O)CCC(=O)O)[C@H](C(C)C)C[C@H]1Cc1nc2ccncc2[nH]1 | -23%[44.1 µM]
COCc1ccc2c(c1)c(OC(C)(C)C(=O)NC1CC1)nn2Cc1ccccc1 | i
Cc1cc(N2CCCCC2)nc2ccc(NC(=O)/C=C/c3ccccc3OC(C)C)cc12 | 2.8µM*
N#Cc1cccc(C(=O)Nc2ccc([C@@H](O)[C@H]3COCC(=O)N3Cc3ccc(F)cc3)cc2)c1 | -18%
Cc1cccc(NC(=O)CN2C(=O)CSc3ccc(S(=O)(=O)N4CCCC4)cc32)c1C | 8%
COCCn1c(C)cnc1CCNC(=O)NCC(C)C | 24%
CC(C)c1ccc(NC(=O)CC2NCCNC2=O)cc1 (stereo unspecified) | 31%
COc1cccc(CCC(=O)N2CCC(c3nc(C4CCOCC4)no3)CC2)c1 | i
Cc1cccc(OCC(=O)N2CC(C(=O)NCCc3ccncc3)C3(CCOCC3)C2)c1 (stereo unspecified) | -15%
Cc1cccc(CN2CCNc3cc(Nc4cccnc4)ncc3C2)c1 | 5.6µM*
COc1ccc(-c2nc3sc(CCNC(=O)c4ccc(Br)o4)c(C)n3n2)cc1 | 8.9µM*
O=C(c1ccncc1)N1CCc2c(nc3cc(-c4ccccc4Cl)[nH]n3c2=O)C1 | i
O=C1CC(c2ccccc2)N(C(=O)C2CC2)CCCN(C(=O)c2c[nH]c3ccccc23)CCN1 (stereo unspecified) | i
COc1cccc(NC(=O)c2cnn(-c3ccccc3)c2-n2cccc2)c1 | -27%
CCOC(=O)c1c(C)[nH]c(CCC(=O)NCc2ccc(F)cc2)c1C | -14%
COc1cccc(-c2ncc3c(n2)OCCN(Cc2ccc(F)cc2F)C3=O)c1F | 10µM*
CC1=C[C@@H](CNC(=O)c2cccnc2)[C@H](C(C)C)C[C@H]1CC(=O)N1CCCC1 | -29%[44.1 µM]
